The record followed here is the supplement of paper PMC10849652.

The full data set covers some 7,900 targets. This sample favours those with a hit. About 0.6% of all pairs of compound and target were hits. Unmarked numbers belong to inactive results.

Sequence of UniProt P61960 (P61960 whole entry, looked up): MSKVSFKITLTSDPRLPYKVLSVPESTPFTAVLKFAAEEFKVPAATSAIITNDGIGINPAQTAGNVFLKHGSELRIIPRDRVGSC
Sequence of UniProt Q9NQ34 (Q9NQ34 whole entry, looked up): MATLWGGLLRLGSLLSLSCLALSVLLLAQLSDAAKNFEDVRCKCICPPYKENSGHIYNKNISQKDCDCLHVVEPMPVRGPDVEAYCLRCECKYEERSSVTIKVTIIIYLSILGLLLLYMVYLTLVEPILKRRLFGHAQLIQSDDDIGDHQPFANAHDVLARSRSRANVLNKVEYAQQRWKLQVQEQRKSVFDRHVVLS
Sequence of UniProt Q9NUM4 (Q9NUM4 whole entry, looked up): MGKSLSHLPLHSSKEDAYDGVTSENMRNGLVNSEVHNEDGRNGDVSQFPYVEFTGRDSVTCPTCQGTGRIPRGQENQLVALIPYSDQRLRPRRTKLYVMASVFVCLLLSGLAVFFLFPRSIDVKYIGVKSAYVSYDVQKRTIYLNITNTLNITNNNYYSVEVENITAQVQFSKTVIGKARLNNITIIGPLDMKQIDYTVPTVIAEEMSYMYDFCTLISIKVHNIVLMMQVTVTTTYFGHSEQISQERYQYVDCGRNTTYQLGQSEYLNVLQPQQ
Sequence of UniProt Q96HV5 (Q96HV5 whole entry, looked up): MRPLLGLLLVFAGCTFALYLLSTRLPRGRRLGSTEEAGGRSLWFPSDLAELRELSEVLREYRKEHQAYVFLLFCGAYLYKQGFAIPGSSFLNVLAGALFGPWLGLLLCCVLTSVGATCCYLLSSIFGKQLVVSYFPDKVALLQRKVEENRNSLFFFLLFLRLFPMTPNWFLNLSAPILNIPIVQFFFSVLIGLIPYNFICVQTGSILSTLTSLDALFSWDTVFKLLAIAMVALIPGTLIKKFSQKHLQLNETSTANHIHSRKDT
Sequence of UniProt Q9NX01 (Q9NX01 whole entry, looked up): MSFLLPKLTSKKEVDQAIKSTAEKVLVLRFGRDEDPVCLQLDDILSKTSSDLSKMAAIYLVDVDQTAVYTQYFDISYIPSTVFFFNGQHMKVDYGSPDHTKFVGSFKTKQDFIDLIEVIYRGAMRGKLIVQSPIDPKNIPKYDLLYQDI
Sequence of UniProt Q9H3M7 (Q9H3M7 whole entry, looked up): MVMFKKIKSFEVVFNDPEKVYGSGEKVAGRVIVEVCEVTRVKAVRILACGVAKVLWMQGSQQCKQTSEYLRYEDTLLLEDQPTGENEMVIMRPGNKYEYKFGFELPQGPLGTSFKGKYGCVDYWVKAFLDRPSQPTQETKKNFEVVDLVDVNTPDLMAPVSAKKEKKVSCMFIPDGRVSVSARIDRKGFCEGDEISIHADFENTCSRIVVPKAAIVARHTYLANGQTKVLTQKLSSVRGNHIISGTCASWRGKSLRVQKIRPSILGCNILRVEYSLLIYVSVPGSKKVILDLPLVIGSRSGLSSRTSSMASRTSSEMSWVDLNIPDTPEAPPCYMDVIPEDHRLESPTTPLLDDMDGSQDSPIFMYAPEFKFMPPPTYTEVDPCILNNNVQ
Sequence of UniProt P30291 (P30291 whole entry, looked up): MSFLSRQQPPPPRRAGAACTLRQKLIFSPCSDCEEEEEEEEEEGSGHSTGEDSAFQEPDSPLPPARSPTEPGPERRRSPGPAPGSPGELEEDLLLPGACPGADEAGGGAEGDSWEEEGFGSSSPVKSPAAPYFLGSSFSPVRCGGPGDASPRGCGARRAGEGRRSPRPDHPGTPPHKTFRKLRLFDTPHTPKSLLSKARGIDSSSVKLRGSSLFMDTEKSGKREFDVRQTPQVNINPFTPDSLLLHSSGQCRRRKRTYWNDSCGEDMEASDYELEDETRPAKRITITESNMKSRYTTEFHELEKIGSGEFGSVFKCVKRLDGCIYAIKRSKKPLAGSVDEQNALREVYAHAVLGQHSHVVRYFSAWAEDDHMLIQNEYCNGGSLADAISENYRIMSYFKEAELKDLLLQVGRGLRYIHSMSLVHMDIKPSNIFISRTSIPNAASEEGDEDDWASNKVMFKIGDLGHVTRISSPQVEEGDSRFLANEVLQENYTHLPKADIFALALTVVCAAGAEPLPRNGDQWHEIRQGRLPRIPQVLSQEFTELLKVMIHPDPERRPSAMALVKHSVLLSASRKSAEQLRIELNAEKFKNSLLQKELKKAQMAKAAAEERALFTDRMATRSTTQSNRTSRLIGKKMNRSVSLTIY
Sequence of UniProt Q8NEZ2 (Q8NEZ2 whole entry, looked up): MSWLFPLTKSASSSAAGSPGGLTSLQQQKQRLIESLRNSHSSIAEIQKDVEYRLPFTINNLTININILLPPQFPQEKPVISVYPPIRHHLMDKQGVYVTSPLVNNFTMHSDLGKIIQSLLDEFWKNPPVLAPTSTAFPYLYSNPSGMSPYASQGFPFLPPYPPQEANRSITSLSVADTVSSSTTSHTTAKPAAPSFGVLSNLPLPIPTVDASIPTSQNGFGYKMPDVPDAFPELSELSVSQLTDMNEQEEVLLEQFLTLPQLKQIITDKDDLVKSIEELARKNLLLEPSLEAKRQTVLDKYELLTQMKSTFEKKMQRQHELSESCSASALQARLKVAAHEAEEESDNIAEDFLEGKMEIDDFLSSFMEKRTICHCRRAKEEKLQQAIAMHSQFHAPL
Sequence of UniProt Q9UID3 (Q9UID3 whole entry, looked up): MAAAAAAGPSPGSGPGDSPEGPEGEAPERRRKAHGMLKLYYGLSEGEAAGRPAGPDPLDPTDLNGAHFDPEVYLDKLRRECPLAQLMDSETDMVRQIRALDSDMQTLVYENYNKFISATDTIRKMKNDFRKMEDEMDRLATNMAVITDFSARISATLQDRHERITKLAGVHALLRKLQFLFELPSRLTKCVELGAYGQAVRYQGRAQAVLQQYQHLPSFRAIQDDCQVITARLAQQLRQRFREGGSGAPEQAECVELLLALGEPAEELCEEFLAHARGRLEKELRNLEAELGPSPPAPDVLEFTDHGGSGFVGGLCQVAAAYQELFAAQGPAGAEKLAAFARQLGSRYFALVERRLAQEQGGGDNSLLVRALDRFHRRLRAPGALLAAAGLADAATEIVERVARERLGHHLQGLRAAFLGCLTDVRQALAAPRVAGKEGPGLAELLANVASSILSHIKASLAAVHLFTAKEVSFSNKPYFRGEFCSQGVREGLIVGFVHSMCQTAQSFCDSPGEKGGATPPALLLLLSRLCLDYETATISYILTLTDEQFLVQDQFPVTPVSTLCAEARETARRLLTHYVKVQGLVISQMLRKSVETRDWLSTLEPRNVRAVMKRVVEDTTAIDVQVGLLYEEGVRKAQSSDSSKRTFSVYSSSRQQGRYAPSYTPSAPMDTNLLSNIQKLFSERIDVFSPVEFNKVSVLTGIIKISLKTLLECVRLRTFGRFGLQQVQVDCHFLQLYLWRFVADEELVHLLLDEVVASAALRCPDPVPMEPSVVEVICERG
Sequence of UniProt Q7Z3J2 (Q7Z3J2 whole entry, looked up): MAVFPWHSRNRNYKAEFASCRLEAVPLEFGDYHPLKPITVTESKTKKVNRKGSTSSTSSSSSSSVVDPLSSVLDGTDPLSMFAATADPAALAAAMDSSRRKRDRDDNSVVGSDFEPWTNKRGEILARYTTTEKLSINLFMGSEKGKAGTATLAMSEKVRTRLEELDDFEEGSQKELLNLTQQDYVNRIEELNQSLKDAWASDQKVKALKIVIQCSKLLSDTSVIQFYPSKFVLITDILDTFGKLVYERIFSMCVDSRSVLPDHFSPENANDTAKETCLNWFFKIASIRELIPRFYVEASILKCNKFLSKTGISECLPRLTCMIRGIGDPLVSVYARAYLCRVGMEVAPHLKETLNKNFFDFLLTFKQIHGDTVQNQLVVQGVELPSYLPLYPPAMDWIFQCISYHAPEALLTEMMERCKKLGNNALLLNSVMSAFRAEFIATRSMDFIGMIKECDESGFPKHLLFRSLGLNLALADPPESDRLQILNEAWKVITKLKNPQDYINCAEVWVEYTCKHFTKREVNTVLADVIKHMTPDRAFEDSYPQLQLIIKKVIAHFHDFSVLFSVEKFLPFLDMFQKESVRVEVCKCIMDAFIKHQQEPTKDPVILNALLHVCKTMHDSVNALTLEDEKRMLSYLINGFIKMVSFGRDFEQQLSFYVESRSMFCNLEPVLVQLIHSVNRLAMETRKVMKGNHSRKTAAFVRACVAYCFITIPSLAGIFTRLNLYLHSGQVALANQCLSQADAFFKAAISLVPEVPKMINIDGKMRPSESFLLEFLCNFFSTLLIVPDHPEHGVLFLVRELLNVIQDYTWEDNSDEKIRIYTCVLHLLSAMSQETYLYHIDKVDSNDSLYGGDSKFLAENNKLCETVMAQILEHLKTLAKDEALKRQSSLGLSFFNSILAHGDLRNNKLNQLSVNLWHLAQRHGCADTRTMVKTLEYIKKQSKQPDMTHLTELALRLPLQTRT
Sequence of UniProt Q9BQB6 (Q9BQB6 whole entry, looked up): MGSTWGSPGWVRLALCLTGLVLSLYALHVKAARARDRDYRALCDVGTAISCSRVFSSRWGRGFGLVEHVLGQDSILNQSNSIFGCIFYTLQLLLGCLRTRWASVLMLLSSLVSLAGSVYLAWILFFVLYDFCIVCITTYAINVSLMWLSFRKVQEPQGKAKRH
Sequence of UniProt Q5U3C3 (Q5U3C3 whole entry, looked up): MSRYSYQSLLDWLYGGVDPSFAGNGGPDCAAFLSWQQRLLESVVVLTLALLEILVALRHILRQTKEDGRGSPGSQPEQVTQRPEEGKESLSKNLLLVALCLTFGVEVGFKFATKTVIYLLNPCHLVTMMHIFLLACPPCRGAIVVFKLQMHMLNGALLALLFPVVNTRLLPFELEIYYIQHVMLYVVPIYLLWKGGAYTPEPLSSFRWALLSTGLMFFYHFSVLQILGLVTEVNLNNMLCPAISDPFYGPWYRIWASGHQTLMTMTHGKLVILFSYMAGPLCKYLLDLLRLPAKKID
Sequence of UniProt P51668 (P51668 whole entry, looked up): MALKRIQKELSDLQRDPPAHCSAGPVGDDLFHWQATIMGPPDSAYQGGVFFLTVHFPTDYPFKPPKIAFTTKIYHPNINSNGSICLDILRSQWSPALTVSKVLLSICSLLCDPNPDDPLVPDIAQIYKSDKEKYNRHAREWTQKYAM

Compound in the first assay: NC(=O)c1cnc(N[C@@H]2CCCC[C@@H]2N)nc1Nc1cccc(-n2nccn2)c1
Nature of the assay: log2 fold change, soluble protein after heating vs DMSO (PISA); higher = thermal stabilisation; K562 cells, 10 uM, 30 min; active = over 0.2 and 3.5 SD of the protein, either way, in both replicates (recomputed). In a few lines:
(§1)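 K562 cells at 2×10^6 cells/mL were given 10 μM compound for 30 min. Aliquots then went through 3 min of heating across 48°C-58°C, were pooled, and were extracted in PBS with 0.5% NP-40 at 4°C, and the supernatant after 21,000xg for 90 min was quantified by TMTpro 16plex LC-MS/MS with channel sums equalised. Thermal stability relative to control samples, from duplicates, is given as log2 fold change.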
Consider UBIAD1 (UniProt Q9Y5Z9), for which the log2 fold change was 0.

In the case of TMEM41A (UniProt Q96HV5), the log2 fold change is -0.053.

With TXNL4B (UniProt Q9NX01), the log2 fold change was -0.112.

Consider UNC119B (UniProt A6NIH7), for which the log2 fold change was 0.039.

As to VKORC1 (UniProt Q9BQB6), the log2 fold change was 0.

For the target WASH2P (UniProt Q6VEQ5), the log2 fold change is -0.088.

TMEM184C (UniProt Q9NVA4): the log2 fold change is 0.069.

Turning to VWA3B isoform 6 (UniProt Q502W6), the log2 fold change was -0.271.

UBE2J1 (UniProt Q9Y385): the log2 fold change is -0.038.

In the case of TMEM268 isoform 3 (UniProt Q5VZI3), the log2 fold change is 0.057.

UFM1 isoform 2 (UniProt P61960): the log2 fold change was -0.114.

Take TMEM106B (UniProt Q9NUM4): the log2 fold change was -0.038.

For the target UBE2D1 (UniProt P51668), the log2 fold change was 0.042.

As to VPS37A (UniProt Q8NEZ2), the log2 fold change is -0.021.

For the target XRCC6 (UniProt P12956), the log2 fold change was -0.143.

Consider TXNIP (UniProt Q9H3M7), for which the log2 fold change was -0.024.

As to WEE1 (UniProt P30291), the log2 fold change was 0.205.

Turning to TRABD (UniProt Q9H4I3), the log2 fold change was -0.006.

For TMEM164 (UniProt Q5U3C3), the log2 fold change is -0.138.

On to TRIM44 (UniProt Q96DX7), for which the log2 fold change is -0.037.

Consider TUBAL3 (UniProt A6NHL2), for which the log2 fold change was -0.082.

TRIM4 (UniProt Q9C037): the log2 fold change was 0.007.

On to UXT isoform 2 (UniProt Q9UBK9), for which the log2 fold change was -0.067.

With TMEM9B (UniProt Q9NQ34), the log2 fold change was 0.004.

TMEM219 (UniProt Q86XT9): the log2 fold change is 0.033.

On to VPS35L (UniProt Q7Z3J2), for which the log2 fold change was 0.004.

On to VPS13B (UniProt Q7Z7G8), for which the log2 fold change is -0.033.

Regarding TMEM179B (UniProt Q7Z7N9), the log2 fold change is 0.079.

XIAP (UniProt P98170): the log2 fold change is -0.12.

For the target VPS51 (UniProt Q9UID3), the log2 fold change is -0.119.

Compound in a further assay: NC1(c2ccc(-c3nc4ccn5c(=O)[nH]nc5c4cc3-c3ccccc3)cc2)CCC1
The description is as above. In a few lines: as §1
In the case of UBIAD1 (UniProt Q9Y5Z9), the log2 fold change was 0.055.

As for TMEM41A (UniProt Q96HV5), the log2 fold change was 0.002.

As to TRIM23 (UniProt P36406), the log2 fold change is -0.02.

Turning to TXNL4B (UniProt Q9NX01), the log2 fold change was -0.035.

Consider TSPAN13 (UniProt O95857), for which the log2 fold change is -0.125.

For UNC119B (UniProt A6NIH7), the log2 fold change was 0.146.

As to TUT4 (UniProt Q5TAX3), the log2 fold change was 0.07.

As to VKORC1 (UniProt Q9BQB6), the log2 fold change was -0.054.

On to UBAP2L (UniProt F8W726), for which the log2 fold change was 0.083.

As for WASH2P (UniProt Q6VEQ5), the log2 fold change was -0.314 (active).

As to TMEM184C (UniProt Q9NVA4), the log2 fold change is -0.401 (active).

With VWA3B isoform 6 (UniProt Q502W6), the log2 fold change was -0.023.

For the target UBE2J1 (UniProt Q9Y385), the log2 fold change was 0.07.

Take TMEM268 isoform 3 (UniProt Q5VZI3): the log2 fold change was -0.141.

Consider UFM1 isoform 2 (UniProt P61960), for which the log2 fold change is -0.087.

Turning to TMEM106B (UniProt Q9NUM4), the log2 fold change is -0.056.

As for UBE2D1 (UniProt P51668), the log2 fold change is -0.143.

Take VPS37A (UniProt Q8NEZ2): the log2 fold change is -0.317.

XRCC6 (UniProt P12956): the log2 fold change was -0.139.

For the target UBXN10 (UniProt Q96LJ8), the log2 fold change is 0.102.

Take TXNIP (UniProt Q9H3M7): the log2 fold change is 0.19.

As for WEE1 (UniProt P30291), the log2 fold change is 0.04.

As for TRABD (UniProt Q9H4I3), the log2 fold change is 0.1.

Turning to TMEM164 (UniProt Q5U3C3), the log2 fold change is -0.006.

For TRIM44 (UniProt Q96DX7), the log2 fold change was -0.048.

As for TUBAL3 (UniProt A6NHL2), the log2 fold change was -0.006.

For the target TMEM8A (UniProt Q9HCN3), the log2 fold change is -0.393.

For the target TRIM4 (UniProt Q9C037), the log2 fold change was 0.082.

With UXT isoform 2 (UniProt Q9UBK9), the log2 fold change was -0.108.

As to TMEM9B (UniProt Q9NQ34), the log2 fold change was -0.093.

On to VPS35L (UniProt Q7Z3J2), for which the log2 fold change was -0.137.

In the case of VPS13B (UniProt Q7Z7G8), the log2 fold change is -0.069.

Regarding TMEM179B (UniProt Q7Z7N9), the log2 fold change was -0.255.

For the target XIAP (UniProt P98170), the log2 fold change is -0.113.

Turning to VPS51 (UniProt Q9UID3), the log2 fold change is -0.082.

Compound in the next assay: NCC(=O)Nc1ccc(-n2nc(C(F)(F)F)cc2-c2ccc3c(ccc4ccccc43)c2)cc1
The assay is described as above. In a few lines: as §1
Consider UBIAD1 (UniProt Q9Y5Z9), for which the log2 fold change is -0.122.

Regarding TMEM41A (UniProt Q96HV5), the log2 fold change is -0.066.

TRIM23 (UniProt P36406): the log2 fold change is -0.083.

TXNL4B (UniProt Q9NX01): the log2 fold change is 0.709 (active).

As to TSPAN13 (UniProt O95857), the log2 fold change is 0.03.

UNC119B (UniProt A6NIH7): the log2 fold change is 0.038.

With TUT4 (UniProt Q5TAX3), the log2 fold change was -0.349.

As to VKORC1 (UniProt Q9BQB6), the log2 fold change is -0.114.

Take WASH2P (UniProt Q6VEQ5): the log2 fold change is 0.02.

For the target TMEM184C (UniProt Q9NVA4), the log2 fold change is -0.07.

On to VWA3B isoform 6 (UniProt Q502W6), for which the log2 fold change is -0.059.

UBE2J1 (UniProt Q9Y385): the log2 fold change was 0.017.

UFM1 isoform 2 (UniProt P61960): the log2 fold change is -0.057.

Regarding TMEM106B (UniProt Q9NUM4), the log2 fold change is -0.016.

For UBE2D1 (UniProt P51668), the log2 fold change is -0.039.

As for VPS37A (UniProt Q8NEZ2), the log2 fold change is -0.051.

For the target XRCC6 (UniProt P12956), the log2 fold change is -0.08.

UBXN10 (UniProt Q96LJ8): the log2 fold change was -0.426 (active).

Take TXNIP (UniProt Q9H3M7): the log2 fold change is 0.007.

For WEE1 (UniProt P30291), the log2 fold change was -0.045.

TRABD (UniProt Q9H4I3): the log2 fold change was 0.157.

Turning to TMEM164 (UniProt Q5U3C3), the log2 fold change is -0.248.

Consider TRIM44 (UniProt Q96DX7), for which the log2 fold change is 0.02.

Turning to TUBAL3 (UniProt A6NHL2), the log2 fold change is 0.031.

Take TMEM8A (UniProt Q9HCN3): the log2 fold change is -0.048.

Turning to TRIM4 (UniProt Q9C037), the log2 fold change was -0.294.

Take UXT isoform 2 (UniProt Q9UBK9): the log2 fold change was -0.011.

TMEM9B (UniProt Q9NQ34): the log2 fold change was -0.111.

Turning to TMEM219 (UniProt Q86XT9), the log2 fold change was 0.036.

With VPS35L (UniProt Q7Z3J2), the log2 fold change is -0.012.

VPS13B (UniProt Q7Z7G8): the log2 fold change is -0.039.

As to XIAP (UniProt P98170), the log2 fold change was -0.001.

As to VPS51 (UniProt Q9UID3), the log2 fold change is -0.048.
